High-throughput results (PubChem)
VCAM1 TNFa pot – enhances TNF alpha induced VCAM1 expression in HUVEC; HUVEC TNFa-stimulated VCAM-1 immunofluorescence, high-content imaging; scaled per plate to unstimulated/TNFa-only wells; activation, % at 2 µM; 0.19% of 93,000 active;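 active = activation above the screen mean plus 3 SD, with well images confirming the hit on visual review, cut at about 28% in these data, passing the limit was not always enough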;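 also: signal is the number of cytoplasmic VCAM-1 stained grains per positive cell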
VCAM1 pot conf – enhancers of VCAM1 induction in HUVEC – imaging, triplicate retest, confirmation; shares compounds with VCAM1 TNFa pot; HUVEC TNFa-stimulated VCAM-1 immunofluorescence imaging; activation, % at 2 µM; 230 tested, under 10 active;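 active = activation above 30% in triplicate retests at 2 µM, then confirmed by visual review of the well images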;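 also: scaled per plate between unstimulated and TNFa-stimulated DMSO control wells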
* = called active by the depositor; ? = inconclusive. Not all results are given here.

SMILES	VCAM1 TNFa pot	others
COc1ccc(C(CNC(=O)c2ccc3c(c2)C(=O)N(CCC(C)C)C3=O)N2CCOCC2)cc1 (stereo not drawn)	-10
c1ccc(OCCOCCSc2ncccn2)cc1	-7
Cc1ccccc1NC(=O)Cn1nc(C(F)(F)F)cc1C1CC1	54*	VCAM1 pot conf=-9
CCOC(=O)Cn1c(C)nc2ccccc21	-6
COc1ccc(CN(CC(=O)NCC2CCCO2)C(=O)CNS(=O)(=O)c2ccc(C)cc2)cc1 (stereo not drawn)	18
CC1(CC(=O)O)C(=O)N=C2C=CC=CN21 (stereo not drawn)	8
Cc1cccc(N2CCN(C(=O)NCc3ccc(Cl)cc3)CC2)c1	-17
O=C(NC12CC3CC(CC(C3)C1)C2)c1cncc(O)c1	2
CN(C)C(=O)Cn1c(SCC(=O)NC2CCCCC2)nc2ccccc21	1
c1ccc(-n2c(Cc3cccnc3)nc3cnccc32)cc1	-6
Cc1nnc(NC(=O)c2cccc(F)c2)s1	3
O=C(O)c1cc2ccc3ccccc3c2oc1=O	-26
CCOC(=O)c1cc(C)n(CCc2ccccc2)c1C	-9
O=C(CSc1cccc2cccnc12)OCC(=O)c1ccccc1	-9
Cn1ccnc1SCC(=O)Nc1ccc2ccccc2c1	32
Cn1c(=O)c(C(=O)c2ccccc2)nc2ccccc21	-7
CC(=O)c1c(C(C)=O)c(C)n(CCCCn2c(C)c(C(C)=O)c(C(C)=O)c2C)c1C	6
O=C(O)c1[nH]nc2c1COc1ccccc1-2	-14
Cc1cc(SCC(N)=O)nc(SCC(=O)c2ccccc2)n1	-2
O=C(Cn1cnc([N+](=O)[O-])c1)Nc1cc(Oc2ccc(Cl)cc2Cl)cc([N+](=O)[O-])c1	-11
CCCCc1c(C)nn(-c2nnc3c4ccccc4n(C)c3n2)c1C	1
COc1ccc(-c2c3c(nc4sc5c(Cl)nc(C)nc5c24)CCC3)cc1	2
CC(C)(C)n1ncc(Oc2ccc(Oc3cnn(C(C)(C)C)c(=O)c3Cl)cc2)c(Cl)c1=O	2
CCn1c(CNC(=O)C(C)(C)C)nc2ccccc21	-6
CC(NC(=O)c1ccc(Cl)cc1)c1nnc(SCc2ccc([N+](=O)[O-])cc2)n1C (stereo not drawn)	-4
SMILES	VCAM1 TNFa pot	others
COC(=O)c1nnn(CC(=O)Nc2cccc(Cl)c2)c1C(=O)OC	0
Cc1cc2ncn(C(=O)N3CCCC3)c2cc1C	-12
CNC(=O)c1ccccc1S(=O)(=O)c1ccccc1C#N	5
CCCCCCNC(=O)CC(c1ccccc1)c1cc(Br)ccc1O (stereo not drawn)	10
COC(=O)C1=C(C)N(c2ccc(F)cc2)C(=O)C1	-7
CCc1ccc2nc(-c3cccc(C)c3)nc(SCC(=O)NCC3CCCO3)c2c1 (stereo not drawn)	-4
CN(C)CC(C)(C)CNS(=O)(=O)c1ccc(Cl)c(Cl)c1	5
CC(NC(=O)C1CCCN(C(=O)N(C)C)C1)c1ccccc1 (stereo not drawn)	66*	VCAM1 pot conf=-36
O=C(CN1CCN(CC(=O)Nc2ccccc2Cl)CC1)Nc1ccc2c(c1)OCCO2	-8
COc1cccc(-c2nc(=S)c3c(n2CCCO)CCCC3)c1	18
COC(=O)c1cnn(C(=O)c2cc(OC)ccc2Br)c1N	1
CCNc1ccc(Br)cc(C(=O)/C=C/c2ccc(Cl)cc2Cl)c1=O	-6
O=C(Nc1ccc(N2CCN(C(=O)c3ccco3)CC2)c(Cl)c1)c1cc2ccccc2o1	?	VCAM1 pot conf=-11
O=C(CNC(=O)c1cccs1)NC1=NCCS1	-7
Cc1ccc(/C=C2/SC(=S)N(CC(=O)Nc3ncc(Cc4ccc(C)cc4)s3)C2=O)cc1	0
Cc1cc(C)cc(NC(=O)CN2CCc3ccccc3C2)c1	-1
O=C(O)C1C2C=CC(C2)C1C(=O)N1CCN(C/C=C/c2ccccc2)CC1 (stereo not drawn)	10
CC(=O)c1ccc(NS(=O)(=O)c2ccc(CC(C)C)cc2)cc1	8
COc1ccc(CCNC(=O)NC23CC4CC(CC(C4)C2)C3)cc1OC	9
COc1cc(C(=O)COC(=O)CNC(=O)C2CCCCC2)cc(OC)c1OC	4
CCOc1ccc(N2C(=O)CSC2c2ccncc2)cc1 (stereo not drawn)	-91
CCCCOc1ccc(NC(=O)CSc2nnnn2C)cc1	2
NC(=O)C1CCN(C(=O)CCSc2ccccc2)CC1	5
CSc1nnc(-c2ccc(NC(=O)CCc3ccccc3)cc2)n1C	?	VCAM1 pot conf=-5
COc1ccc2cc(CN(Cc3cccs3)Cc3nnnn3Cc3ccccc3)c(=O)[nH]c2c1	-1
SMILES	VCAM1 TNFa pot	others
CC(C)NC1CS(=O)(=O)CC1O (stereo not drawn)	-100
Cc1nn(Cc2ccc([N+](=O)[O-])cc2)c(=O)n1-c1cccc(F)c1	-9
COc1ccc(-c2nc(C#N)c(NCCCN(C)C)o2)cc1OC	-97
CC(=NCCCNC1CCCCC1)C1=C(O)CC(C)(C)CC1=O	?	VCAM1 pot conf=-8
COc1ccc(S(=O)(=O)N(C)CC(=O)NCc2cccnc2)cc1Cl	-1
CCCCOC(=O)c1c(C)oc2ccc(NS(=O)(=O)c3ccc4c5c(cccc35)C(=O)N4)cc12	-3
O=C(N/N=C/c1cc2c(cc1Cl)OCO2)c1ccccn1	1
CCCN(CCC)C(=O)CSc1nc2ccccc2c(=O)n1C1CCCC1	63*	VCAM1 pot conf=-8
CCc1ccccc1NC(=O)c1nnn(CC(=O)Nc2cccc(C)c2C)c1N	-4
CCCN1CNC(=S)N(c2cc(C)ccc2C)C1	6
O=C(Cn1cc(C(=O)c2ccco2)c2ccccc21)NCc1ccco1	-10
N#CC(/C(=N/S(=O)(=O)c1cccs1)c1ccccc1)c1nc2ccccc2[nH]1 (stereo not drawn)	-5
O=C(CCC(=O)N1CCc2ccccc21)Nc1ccccc1	5
Cc1cccc(Cn2c(C(=O)OC(C)C)cc3c2ccn3C)c1	-13
Cc1cccc(N(CC(N)=O)C2SC(=O)NC2=O)c1 (stereo not drawn)	-6
CCOC(=O)CNC(=O)c1cc(C)oc1C	-3
O=C1Nc2c(c(=O)[nH]c(=O)n2-c2ccccc2F)C(C(F)(F)F)(C(F)(F)F)N1	28
Cc1[nH]n(-c2ccc([N+](=O)[O-])cc2)c(=O)c1N=Nc1nc2ccccc2s1	-52
CCN1C(=O)C(CC(=O)Nc2ccc(Br)cc2)N(CCCc2ccccc2)C1=S (stereo not drawn)	-10
Cc1ccc2nc(SCC(=O)Nc3ccc4c(c3)OCCO4)[nH]c2c1	-10
Nc1nonc1-n1nnc(C(=O)O)c1-c1cccs1	-18
CCOC(=O)c1c(-c2cccs2)csc1NC(=O)CCCC(=O)O	8
CNc1nc(SCc2ccccc2)nc(N2CCOCC2)n1	-9
CCC(C)NC(=O)C1CCN(S(=O)(=O)CC)CC1 (stereo not drawn)	0
N#Cc1cnn(-c2ccccc2)c1N	-10
COCc1cc(Sc2ccc(Cl)cc2Cl)nc(-c2ccccc2)n1	-6
N=c1nc(N)nc2n1NC(c1ccc(F)cc1)=CS2	-55
Cn1c(=O)n(CCc2ccccc2)c(=O)c2c1nc1n2CCN1Cc1ccco1	0
